Drawing on PubChem BioAssay (NCATS), this text covers outcome, Potency and activity, negative = cell killing for 7 compounds.

Test [1] relates to MCC-13. In words: qHTS assay to identify novel small-molecules to repurpose for Merkel cell carcinoma treatment (AID 1296009). Also: nearly all actives have a fitted effect of over 60% in size. The conditions noted are these: MCC and control cell lines, CellTiter-Glo viability, 72 h; series mostly up to 46 µM. An outline of the steps:
(§1)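 72 hr, 37 degree celsius; NPC 8-pt / MIPE 11-pt dose response; compound pinned in DMSO; CellTiter-Glo, 10 min RT, luminescence; normalized to no-cell and DMSO controls.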
(In general: Quantitative high-throughput screening tests each substance at several concentrations.)

Test [2] deals with MCC-26. Described as above. The conditions noted are these: MCC and control cell lines, CellTiter-Glo viability, 72 h; series mostly up to 46 µM. The essentials: as §1
(Cellular ATP, detected with luciferase, serves as a proxy for viable cell number.)

Test [3] relates to MKL-1. Described as above. The conditions noted are these: MCC and control cell lines, CellTiter-Glo viability, 72 h; series mostly up to 46 µM. An outline of the steps: as §1
For test [4], the system named is MKL-2. The test is described as above. The conditions noted are these: MCC and control cell lines, CellTiter-Glo viability, 72 h; series mostly up to 46 µM. An outline of the steps: as §1
Test [5] relates to UISO. The test is described as above. The conditions noted are these: MCC and control cell lines, CellTiter-Glo viability, 72 h; series mostly up to 46 µM. An outline of the steps: as §1
Test [6] has as its system WaGa. The test is described as above. To be noted: MCC and control cell lines, CellTiter-Glo viability, 72 h; series mostly up to 46 µM. The essentials:
as §1

Test [7] relates to C33A. In words: Primary qHTS to identify gynecologic anti-cancer compounds using libraries of approved drugs and bioactive compounds (AID 1345084). Also: nearly all actives have a fitted effect of over 55% in size. To be noted: Gynecologic cancer cell panel viability, ATPlite luminescence, 48 h; series mostly up to 57.5 µM. The essentials: (§2)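 Cytotoxicity screen measuring ATP content by luciferase luminescence. Each compound is applied at five concentrations for 48 h at 37 C with 5% CO2.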

The test system of test [8] is CAOV3. The test is described as above. To be noted: Gynecologic cancer cell panel viability, ATPlite luminescence, 48 h; series mostly up to 57.5 µM. The essentials:
as §2

Test [9] has as its system CASKI. Described as above. To be noted: Gynecologic cancer cell panel viability, ATPlite luminescence, 48 h; series mostly up to 57.5 µM. The essentials: as §2
For test [10], the system named is Es-2. The test is described as above. To be noted: Gynecologic cancer cell panel viability, ATPlite luminescence, 48 h; series mostly up to 57.5 µM. An outline of the steps: as §2
Test [11] relates to HeLa. The test is described as above. To be noted: Gynecologic cancer cell panel viability, ATPlite luminescence, 48 h; series mostly up to 57.5 µM. An outline of the steps:
as §2

Test [12] concerns Hek293T. The description is as above. To be noted: Gynecologic cancer cell panel viability, ATPlite luminescence, 48 h, control line for the selectivity index; series mostly up to 57.5 µM. The essentials:
as §2

Test [13] has as its system JEG-3. Described as above. The conditions noted are these: Gynecologic cancer cell panel viability, ATPlite luminescence, 48 h; series mostly up to 57.5 µM. An outline of the steps:
as §2

Test [14] relates to OV90. Described as above. To be noted: Gynecologic cancer cell panel viability, ATPlite luminescence, 48 h; series mostly up to 57.5 µM. An outline of the steps: as §2
In test [15] the test system is PA-1. The test is described as above. The conditions noted are these: Gynecologic cancer cell panel viability, ATPlite luminescence, 48 h; series mostly up to 57.5 µM. An outline of the steps:
as §2

The test system of test [16] is SKOV3. The test is described as above. To be noted: Gynecologic cancer cell panel viability, ATPlite luminescence, 48 h; series mostly up to 57.5 µM. The essentials: as §2
Test [17] relates to Tov-21-G. The description is as above. The conditions noted are these: Gynecologic cancer cell panel viability, ATPlite luminescence, 48 h; series mostly up to 57.5 µM. An outline of the steps:
as §2

Test [18] deals with Tov112D. Described as above. To be noted: Gynecologic cancer cell panel viability, ATPlite luminescence, 48 h; series mostly up to 57.5 µM. An outline of the steps:
as §2

Test [19] can be described thus: Drug repurposing screens with cells derived from glioblastoma tumor samples (AID 1345199). Also: nearly all actives have a fitted effect of over 40% in size. Also: potency is read from the fitted curve at half-maximal effect. To be noted: GBM patient neurospheres viability, ATP luminescence, 48 h. An outline of the steps: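 Four patient lines of CD133+ GBM neurospheres were screened at several concentrations; hits were retested in those lines plus three slower-growing GBM lines, using 48-hour treatment and ATP-based viability.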

Test [20] has as its system NIH3T3. In words: qHTS assay to identify novel small-molecules to repurpose for Merkel cell carcinoma treatment (AID 1296009). Also: nearly all actives have a fitted effect of over 60% in size. To be noted: MCC and control cell lines, CellTiter-Glo viability, 72 h; at 44.8 µM (top of the series) unless noted. The essentials:
as §1

Setting [21] is: at 45.9 µM (top of the series), tumour line B.

Records with an inconclusive call do not appear. Values without a mark were called inactive. The source made the active and inactive calls. Calls follow the shape of the dose curve; as a rule, active = well fitted curve in the direction sought with a large enough effect; inconclusive = small, poorly fitted or top-dose-only effect, or another doubt; inactive = no such curve, though single readings can be large; an effect the other way counts as inactive or inconclusive.
% is scaled to controls: 0 for no effect and ±100 for the full control effect.

With `CCN[C@@H](C)Cc1cccc(C(F)(F)F)c1`, the outcome in test [1], in test [8], in [9], in [12], in test [13] and in test [16] was inactive. Besides, the Potency entry in test [2], in [3], in test [4], in test [5], in [6] and in [7] was “inactive” in each case. For the same compound, the Potency entry in test [10], in test [11], in test [14], in test [15], in test [17] and in test [18] was “inactive” throughout. The activity, negative = cell killing is 2.77% in [19] (at 91.6 µM (top of the series), tumour line B) and -1.09% in test [19] (at 91.6 µM (top of the series), tumour line D).

On to `CN1C(=O)COc2c(C(=O)NC3CN4CCC3CC4)cc(Cl)cc21` (stereo not drawn), for which the compound was called inactive in test [1], in test [8], in test [9], in [12], in test [13] and in test [16]. Besides, the Potency result in [2], in test [3], in [4], in test [5], in test [6] and in test [7] was “inactive” each time. The Potency result in test [10], in [11], in test [14], in [15], in [17] and in test [18] was “inactive” in each case. For the same compound, the Potency in [19] (tumour line A) is 22.4 µM (active).

`CC1(C)C(C=C(Cl)Cl)C1C(=O)OC(C#N)c1cccc(Oc2ccccc2)c1` (stereo not drawn): the outcome in [1], in test [20], in test [8], in [9], in test [12] and in [13] was inactive. In [16], the compound was classed as inactive. For the same compound, the Potency result in test [2], in test [3], in test [4], in test [5], in test [6] and in test [7] was “inactive” in each case. Further, the Potency entry in test [10], in [11], in [14], in [15], in [17] and in [18] was “inactive” throughout. The activity, negative = cell killing in test [19] (setting [21]) is -16.8%; in test [19] (at 46.1 µM (top of the series), tumour line C), -35.5%. Also, in test [19] (tumour line A), the Potency is 25.1 µM (active).

`CC(C)(N)Cc1ccccc1Cl`: the compound was classed as inactive in test [1], in test [8], in test [9], in [12], in test [13] and in [16]. The Potency entry in test [2], in [3], in test [4], in test [5], in test [6] and in test [7] was “inactive” in each case. The Potency result in test [10], in test [11], in test [14], in [15], in [17] and in test [18] was “inactive” in each case.

On to `CC(C)NC(C)C`, for which the call in [1], in [20], in test [8], in test [9], in test [12] and in test [13] was inactive. In test [16], the outcome was inactive. Moreover, the Potency result in test [2], in [3], in [4], in test [5], in [6] and in test [7] was “inactive” each time. The Potency result in [10], in test [11], in test [14], in test [15], in [17] and in test [18] was “inactive” in each case. Besides, the activity, negative = cell killing in [19] (setting [21]) is 6.4%; in [19] (at 45.9 µM (top of the series), tumour line D), 4.87%; in test [19] (at 46 µM (top of the series), tumour line A), 1.87%.

With `O=c1[nH]c2ccccc2n1C1CCNCC1`, the result in [1], in test [20], in [8], in [9], in [12] and in test [13] was inactive. For the same compound, the compound was classed as inactive in test [16]. Moreover, the Potency result in [2], in test [3], in test [4], in test [5], in [6] and in test [7] was “inactive” in each case. For the same compound, the Potency result in test [10], in test [11], in test [14], in [15], in test [17] and in test [18] was “inactive” throughout.

Take `CC(Cc1ccccc1)N(C)Cc1ccco1` (stereo not drawn): the outcome in test [1], in test [8], in [9], in test [12], in test [13] and in test [16] was inactive. The Potency result in test [2], in test [3], in test [4], in test [5], in test [6] and in [7] was “inactive” throughout. In addition, the Potency result in [10], in test [11], in test [14], in test [15], in [17] and in [18] was “inactive” throughout.
